ChEMBL document CHEMBL3433997, “St. Jude Leishmania screening dataset” (2016)

How the values were obtained:
Assay type in all cases: functional
[1] = biological target: Solute carrier family 2, facilitated glucose transporter member 1 (Homo sapiens) (UniProt P11166); assay: ST_JUDE_LEISH: Cytotoxicity at 2uM final concentration against transgenic Leishmania Mexicana promastigotes LmGLUT1 that are glucose transport deficient and complemented with the human glucose transporter GLUT1. Activity is measured by DNA content using SYBR green in vitro
[2] = biological target: Hexose transporter 1 (Plasmodium falciparum) (UniProt O97467); assay: ST_JUDE_LEISH: Cytotoxicity at 2uM final concentration against transgenic Leishmania Mexicana promastigotes LmPfHT that are glucose transport deficient and complemented with the Plasmodium falciparum hexose transporter. Activity is measured by DNA content using SYBR green in vitro
[3] = biological target: Glucose transporter (Leishmania mexicana) (UniProt O61059); assay: ST_JUDE_LEISH: Cytotoxicity at 2uM final concentration against transgenic Leishmania Mexicana promastigotes LmGT2 that are glucose transport deficient and complemented with the L. Mexicana glucose transporter 2. Activity is measured by DNA content using SYBR green in vitro

Solute carrier family 2, facilitated glucose transporter member 1 (Homo sapiens), sequence (P11166 whole entry): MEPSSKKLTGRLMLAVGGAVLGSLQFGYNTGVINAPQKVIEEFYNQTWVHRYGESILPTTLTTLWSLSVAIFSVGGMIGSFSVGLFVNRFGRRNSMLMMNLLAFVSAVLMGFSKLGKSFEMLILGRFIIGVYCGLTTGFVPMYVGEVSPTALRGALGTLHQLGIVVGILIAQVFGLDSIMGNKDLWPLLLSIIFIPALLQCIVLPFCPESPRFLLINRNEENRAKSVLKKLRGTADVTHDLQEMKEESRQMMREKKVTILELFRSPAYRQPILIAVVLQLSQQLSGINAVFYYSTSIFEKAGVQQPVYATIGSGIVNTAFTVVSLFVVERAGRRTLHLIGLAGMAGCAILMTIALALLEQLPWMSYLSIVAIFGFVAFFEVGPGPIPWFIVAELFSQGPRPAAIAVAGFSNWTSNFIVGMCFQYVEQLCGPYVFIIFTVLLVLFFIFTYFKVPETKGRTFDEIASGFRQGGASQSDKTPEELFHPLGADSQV

Row | Structure (SMILES) | inhibition [1] [%] | inhibition [2] [%] | inhibition [3] [%]
1 | CCNc1cc(C(=O)N[C@@H](Cc2ccccc2)[C@H](O)CNC23CCC(CC2)C3)cc(N2CCCCS2(=O)=O)c1 | 0.79 | -1.58 | 3.19
2 | CC(C)NC(=O)c1cccc(-c2ccc(OCCN3CCCC3c3cc4ccccc4[nH]3)cc2)c1 (centres undefined) | 1.77 | 3.47 | -1.97
3 | Cc1ccc(F)cc1S(=O)(=O)NCC(C)c1ccc(NC(=O)Nc2cccc(F)c2)cc1 (centres undefined) | 0.16 | 1.6 | -0.29
4 | c1ccc2c3c(ccc2c1)Sc1c(ccc2ccccc12)N3 | 6.27 | 5.61 | 5.33
5 | CN1CCN(c2ccnc3ccc(NC(=O)Nc4cccc(C#N)c4)cc23)CC1 | 1.6 | 2.57 | 2.19
6 | Nc1nc(N)c2cc(C#Cc3ccc(-c4ccccc4)cc3)ccc2n1 | 4.53 | 10.9 | 2.06
7 | O=C(Nc1ccc(I)cc1)N1CCc2sccc2C1CN1CCCCC1 (centres undefined) | 12.2 | 9.79 | 10.5
8 | CN(C)Cc1cccc(-c2ccc(NC(=O)c3ccc4c(=O)n(CC5CCCO5)cnc4c3)cc2)c1 (centres undefined) | 38.5 | 22.4 | 14.5
9 | OCCN1CCN(C(=S)NC2CCCCC2)CC1 | -1.08 | -1.56 | -1.81
10 | c1ccc2c(c1)ncn2-c1ccnc(Nc2ccncc2)n1 | 6.4 | 6.42 | 6.75
11 | O=C(N[C@@H](Cc1ccccc1)C(=O)NCCN1CCCCC1)c1ccc(O)c(-c2ccc(Cl)c(Cl)c2)c1 | 1.95 | 3.59 | 0.78
12 | CC(=O)NCCNCc1cccc(C(=O)NCc2cccc(C(F)(F)F)c2)c1 | 3.26 | 5.92 | 4.88
13 | CC(C)C1=C[C@H]2C[C@]3(C4OCCO4)[C@@H]4CC[C@@H](C)[C@H]4C[C@@]2(COCc2cccc(C#N)c2)[C@]13C(=O)OC(c1ccccc1)c1ccccc1 | 4.12 | 3.24 | 2.75
